A selection: hits, their analogues and other compounds. The true share with any hit is near 0.46%.
Chronic BCR inh: qHTS Assay to Find Inhibitors of Chronic Active B-Cell Receptor Signaling | ABC-DLBCL IkBa-CBG/CBR reporter, luminescence ratio, 4 h | Potency, µM (top dose mostly 46.1 µM), without a hit: top-dose activity change, negative = inhibition, actives largely listed as inhibitors | AID 493014, 2011 | hit rate 0.05% among 340,000; active means well fitted inhibition curve with a large enough effect in the signal ratio, with a control signal flat, not every such curve was filed as active; inconclusive means small, poorly fitted or top-dose-only effect, or effect the other way, or a change in a side signal; the % refers to the signal ratio;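 further: potency means the concentration at half of the fitted maximal effect; plate controls were basal doxycycline-induced cells for no effect and cells given 10 µM MG132 for full effect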
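TMD8 ABC-DLBCL cells carrying doxycycline-inducible green luciferase fused to IkappaBalpha plus unfused red luciferase were exposed to compounds (up to 46 uM) for 4 hrs at 37C. Activity came from the overlap-corrected green/red luminescence ratio.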
Pin1 inh: qHTS Assay to Find Inhibitors of Pin1; Peptidyl-prolyl cis-trans isomerase NIMA-interacting 1 (Homo sapiens), Q13526; Pin1 FP peptide displacement, HiFluor488, 10 min; Potency, µM (series often up to 115 µM), for the others: at the highest dose activity, negative = inhibition, most hits filed as inhibitors; hit rate 0.009% among 390,000; AID 504891, 2011; active means well fitted inhibition curve with a large enough effect in the polarisation, with a control signal flat, not every such curve was filed as active; inconclusive means small, poorly fitted or top-dose-only effect, or effect the other way, or a change in a side signal; inactive means no such curve, though single readings can be large or run the other way; the % refers to the polarisation; further: potency means the concentration at half of the fitted maximal effect; on the % scale 0 is the no-effect control and ±100 the full control effect
Target sequence (Q13526 whole entry, looked up): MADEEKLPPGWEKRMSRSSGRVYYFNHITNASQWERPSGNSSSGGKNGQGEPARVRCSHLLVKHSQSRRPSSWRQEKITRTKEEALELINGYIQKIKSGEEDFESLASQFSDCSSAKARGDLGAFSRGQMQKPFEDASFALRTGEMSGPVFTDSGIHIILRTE
B2AR arrestin: qHTS assay of beta-arrestin-biased ligands of beta2-adrenergic receptor; beta-arrestin recruitment to beta2AR, cell-based reporter; Potency, µM (titrated, usually from 46.1 µM), for inactives: at the top dose activation, most hits filed as activators; hit rate 0.02% among 330,000; AID 492947, 2010;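 further: potency means the concentration at half of the fitted maximal effect; 0% = DMSO controls and full agonism = EC100 isoproterenol or metaproterenol; nearly all actives have a fitted effect of over 65% in size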
Target sequence (P07550 whole entry, looked up): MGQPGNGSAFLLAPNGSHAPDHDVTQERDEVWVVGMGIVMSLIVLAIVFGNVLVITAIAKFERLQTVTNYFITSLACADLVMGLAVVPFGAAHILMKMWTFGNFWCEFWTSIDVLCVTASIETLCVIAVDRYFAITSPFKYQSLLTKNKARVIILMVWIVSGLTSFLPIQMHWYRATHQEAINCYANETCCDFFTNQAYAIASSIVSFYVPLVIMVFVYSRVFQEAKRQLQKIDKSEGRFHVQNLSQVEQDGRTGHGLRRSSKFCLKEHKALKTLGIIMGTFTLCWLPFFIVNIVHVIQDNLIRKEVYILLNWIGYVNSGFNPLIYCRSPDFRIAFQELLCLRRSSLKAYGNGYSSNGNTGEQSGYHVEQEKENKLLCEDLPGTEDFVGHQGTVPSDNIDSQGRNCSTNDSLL
miR-21 reporter: qHTS Assay for Modulators of miRNAs and/orActivators of miR-21; AID 2288, 2010; Potency, µM (titrated, usually from 38.3 µM), for inactives: at the top dose activity change, positive = activation, usual class: activators; HeLa miR-21 FLuc reporter, luciferase, 48 h; 340,000 tested, under 10 active;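 further: % of control where 0% means no effect; miR-21 action dims this reporter so a rising signal means less miR-21 action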
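HeLa cells stably expressing CMV-driven firefly luciferase with a downstream miR-21 binding sequence, endogenously expressing miR-21, were treated with titrations (up to about 40uM final) for 48 hours at 37 degree Celsius. Luciferase luminescence was read after lysis.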
PKM2 act: qHTS Assay for Activators of Human Muscle isoform 2 Pyruvate Kinase | Pyruvate kinase PKM (Homo sapiens), P14618 | purified PKM2, Kinase-Glo ATP luminescence, activation; response scale: 0% is enzyme alone, no compound | Potency, µM (highest dose often 57.5 µM), for inactives: at the top dose activation, hits mostly activators | hit rate 0.34% among 260,000 | AID 1631, 2009; further: potency means the concentration at half of the fitted maximal effect; on the % scale 0 is the no-effect control and ±100 the full control effect; nearly all actives have a fitted effect of over 55% in size
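hPK-M2, >95% pure; 0.1 mM ADP / 0.5 mM PEP final; imidazole pH7.2 buffer w/ 7 mM MgCl2, 50 mM KCl; 1 h RT; Kinase-Glo lum. Intermediate enzyme activity for dual inhibitor/activator qHTS.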
PINK1 modulator: A Quantitative High throughput Screen to Identify Chemical Modulators of PINK1 Expression | PINK1 immunofluorescence, high-content cytometry, 24 h | hit rate 0.2% among 410,000 | AID 624263, 2012 | Potency, µM (titrated, usually from 76.6 µM), without a hit: at the highest dose activation (PINK1 increase), most hits filed as activators; active means well fitted activation curve with a large enough effect; inconclusive means small, poorly fitted or top-dose-only effect; cell line not stated here; further: potency means the concentration at half of the fitted maximal effect; % of control where 0% means no effect; nearly all actives have a fitted effect of over 65% in size
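A stable cell line was treated with compounds at 5 concentrations for 24 hours, with CCCP as control. PINK1 levels and mitochondrial localization were measured by immunofluorescence with mitochondrial, cell and nuclear markers after fixation, read by laser-scanning cytometry.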
Active calls of the source: *; ? = inconclusive; · = no result given; [ ] = another dose, or the depositor's remark. Unless noted, the call rests on the fitted dose curve; in most records, active means well fitted curve in the direction sought with a large enough effect; inconclusive means small, poorly fitted or top-dose-only effect, or another doubt; inactive means no such curve, though single readings can be large; an effect the other way counts as inactive or inconclusive.

SMILES | Chronic BCR inh | Pin1 inh | B2AR arrestin | miR-21 reporter | PKM2 act | PINK1 modulator
Cc1noc(/C=C/c2ccco2)c1S(=O)(=O)N1CCC(C(=O)N2CCc3ccccc3C2)CC1 | ? | 67% | ? | -7% | 20µM* | -4%
CC(=O)c1ccc(NC(=O)c2ccc3nc(-c4ccco4)c(-c4ccco4)nc3c2)cc1 | ? | 19µM* | 0% | 11% | 24% | 2%
CCN1CCN(c2ncnc3c2nnn3Cc2ccccc2)CC1 | -7% | 1% | -1% | -1% | 3% | 1%
Cc1nc(-c2ccc([S+](=O)([O-])N3CCN([S+](=O)([O-])c4c(F)cccc4F)CC3)s2)cs1 | · | 8% | · | · | · | ·
COc1ccc(/C=C/C(=O)Nc2ccc(OC)cc2[N+](=O)[O-])cc1 | 0% | ? | -2% | -11% | -4% | 45µM*
Cc1ccc(S(=O)(=O)N2CCN(c3nc(-c4ccco4)nc4ccccc34)CC2)cc1 | · | 30% | · | · | · | ·
CNc1cc([N+](=O)[O-])ccc1N/C=C/C(=O)c1ccc2c(c1)OCO2 | -2% | 0% | 0% | -35% | -6% | 14µM*
Cc1cnc(C)c(-c2cc(F)cc3c2OC(CNC(=O)Cc2c(C)noc2C)C3)n1 (configuration not stated) | · | · | · | · | · | 0%
CCc1ccc(NC(=O)C(C)OC(=O)/C=C/c2ccc(O)c(OC)c2)cc1 (configuration not stated) | 21µM* | 115% | -1% | · | · | -1%
c1ccc(Cn2nnc3c(N4CCc5ccccc5C4)ncnc32)cc1 | ? | 1% | 0% | 0% | 14µM* | 3%
CCC(=O)NC(c1cccs1)c1ccc2cccnc2c1O (configuration not stated) | -16% | -2% | 13µM* | 26% | -4% | 8%
CCn1c(SCC(=O)Nc2cc(C)on2)nc2c1c(=O)n(C)c(=O)n2C | ? | 0% | 0% | 0% | 25% | 21%[38.3 µM]
Cc1ncc(Cc2ccccc2)c(C2CCN(S(=O)(=O)C[C@]34CC[C@H](CC3=O)C4(C)C)CC2)n1 | · | · | · | · | · | 0%
COc1ccc(Nc2nc3ccccc3nc2NS(=O)(=O)c2cccs2)cc1 | 21% | -10% | 0% | -9% | 0% | -1%
Cc1nn(CCC(=O)N2CCN(S(=O)(=O)c3ccccc3)CC2)c(C)c1C | -1% | 8% | 0% | 3% | 11µM* | 0%
Cc1cc(NC(=O)CSc2ccc(-c3cccc([N+](=O)[O-])c3)nn2)no1 | -2% | -4% | 0% | 2% | 3% | 5%
O=C(O)C1C2C=CC(O2)C1C(=O)Nc1ccc(S(=O)(=O)Nc2ccccc2)cc1 (configuration not stated) | 3% | 0% | -1% | -1% | 28µM* | 2%[38.3 µM]
COc1cc(=O)n2c(c1C(=O)NCc1ccco1)CCN(Cc1cccc(C(F)(F)F)c1)CC2 | · | · | · | · | · | 2%
Cc1cc2c(s1)c1cnn(Cc3ccc(SC(F)(F)F)cc3)c(=O)c1n2C | · | -19% | · | · | · | ·
COc1ccc(-c2nc(NC(=O)c3ccco3)sc2C)cc1 | · | · | · | · | · | 3%
Clc1ccc(SCc2cn3ccccc3n2)cc1 | ? | -8% | 0% | -61% | 0% | 2%
N#CC(C#N)=Cc1ccc(-c2ccc(S(=O)(=O)N=C(N)N)cc2)o1 | ? | ? | 0% | -10% | 18µM* | 0%
Cc1ccc(CN(C)C(=O)C2CCCN2C(=O)c2cccs2)o1 (configuration not stated) | ? | 2% | 0% | -2% | 14µM* | 4%[38.3 µM]
CN(C)c1nc(=NCc2ccco2)ss1 | ? | -3% | 2.2µM* | ? | 23% | 0%
COC(=O)c1ccccc1-c1ccc(/C=N/NC(=O)c2cc3ccccc3o2)o1 | 9% | 19% | 1% | 1% | 5% | 2%
Cc1cc(C)c(S(=O)(=O)N2CCN(C(=O)CCn3nc(C)c(C)c3C)CC2)c(C)c1 | -11% | -1% | -1% | 9% | 14µM* | 1%

High-throughput results as filed in PubChem BioAssay.
